From PubChem BioAssay (NCATS)
“And” between values parts separate entries of the source, which are not always exact repeats. Identical values can stand only once. Results filed as inconclusive are left out.

Experiment: qHTS Assay for Lipid Storage Modulators (AID 1519)
Settings: Drosophila S3 cells, BODIPY lipid droplet/cell ratio, laser cytometry; measured here: lipid channel max response; cells loaded with oleic acid
Outline: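 Cells seeded at 5,000 per well were treated with compounds over a concentration series and loaded with oleic acid (400 uM, as added). Lipid droplet fluorescence (488 nm excitation, 500-530 nm channel) was read by laser-scanning cytometry and normalized to 20 uM Triacsin C.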

Row | Structure (SMILES) | max response
1 | CCC(COC(=O)c1cc(OC)c(OC)c(OC)c1)(c1ccccc1)N(C)C (centres undefined) | -1.9%
2 | O=c1[nH]c2ccccc2n1CCCN1CCC(n2c(=O)[nH]c3cc(Cl)ccc32)CC1 | 4.47% and 17.4% and -21%
3 | Nc1ccncc1 | -10.8% and 8.53%
4 | O=[N+]([O-])c1cc([As](=O)(O)O)ccc1O | 0.435% and 19.2%
5 | c1ccc(C2CC2)c(OCC2=NCCN2)c1 | 26.1%
6 | Cc1cccc(C)c1NC1=NCCCS1 | 4.95% and -18.3%
7 | CCCN1CCC[C@@H]2Cc3[nH]ncc3C[C@H]21 | -11.8% and 9.61%
8 | CC(C)CC(N(C)C)C1(c2ccc(Cl)cc2)CCC1 (centres undefined) | 6.62%
9 | CN(C)CCN(C)CCc1ccc(Cl)c(Cl)c1 | 4.59%
10 | Cc1ccc(-c2nc3ccc(C)cn3c2CC(=O)N(C)C)cc1 | 4.31%
11 | CNCCCN1c2ccccc2CCc2ccccc21 | -6.66% and 25.9%
12 | Oc1cccc2cccnc12 | 3.47%
13 | COc1ccccc1N1CCNCC1 | 15.1% and -12.9%
14 | CCn1cc(C(=O)O)c(=O)c2ccc(C)nc21 | 0.934%
